Compounds with a hit are over-represented: about 4.4% of the library has one in this group of screens.
PfHsp90 set2 = inhibits growth of yeast expressing Plasmodium falciparum Hsp90; actives 0.32% (n = 310,000); inhibition, % at 9.4 µM; S. cerevisiae expressing PfHsp90, BacTiter-Glo ATP, 48 h; yeast lacking PDR1 and PDR3 efflux regulators;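 active = every replicate shows inhibition above about 80%, whatever the replicate mean, limit read from the data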;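 note: 0% = DMSO neutral controls and 100% = 20 µM radicicol positive controls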
tim10-1 inh = growth inhibitors of tim10-1 mutant yeast; S. cerevisiae tim10-1 ts strain growth, BacTiter-Glo, 24 h; inhibition, % at 20 µM; actives 2.2% (n = 330,000); AID 463190;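 active = inhibition of at least 40%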;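 note: mutant grown at 25 °C; 0% = DMSO wells with yeast and 100% = wells holding no yeast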
TIM10 inh = TIM10 yeast growth inhibition. S. cerevisiae TIM10 strain growth, BacTiter-Glo luminescence, 24 h. inhibition, % at 10 µM. actives 1.4% (n = 330,000);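 active = inhibition of 40% or more at the single tested concentration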;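 note: wild-type TIM10 isogenic control strain grown at permissive 25 °C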
tim23-1 inh = tim23-1 yeast growth inhibition; S. cerevisiae tim23-1 growth, BacTiter-Glo luminescence, 24 h; inhibition, % at 20 µM; actives 1.3% (n = 330,000); AID 463212;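 active = growth inhibition of the mutant yeast at or above 50%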;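 note: temperature-sensitive mutant grown at 25 °C; plate controls were DMSO-treated mutant yeast for no effect and medium wells lacking yeast for full effect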
SUMO Mot1 rescue = SUMOylation pathway inhibition by Mot1-301 growth rescue. S. cerevisiae Mot1-301 growth rescue, ATP luminescence, 38.5C; percent above DMSO median, 100 means doubled. growth rescue, % at 18.8 µM. actives 1% (n = 320,000). AID 2716;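 active = every valid replicate shows activation above 250% relative to neutral control wells; inactive = the rest, any valid replicate at or below 250%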;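 note: OY570 slx delta 5 strain wells were the positive control but not used for scaling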
tim10-1 conf = tim10-1 yeast growth inhibition, confirmed; inhibition, % at 20 µM; shares compounds with tim10-1 inh; S. cerevisiae tim10-1 ts strain growth, BacTiter-Glo, 24 h; actives 56% (n = 7,400);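 active = inhibition of yeast growth at or above a set limit in either of two repeat tests at 20 µM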;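 note: tim10-1 mutant grown at permissive 25 °C to find synthetic lethal compounds; 0% = DMSO yeast wells and 100% = medium wells without yeast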
TIM10 conf = TIM10 yeast growth inhibition, confirmed. shares compounds with TIM10 inh. S. cerevisiae tim10 strain growth, BacTiter-Glo luminescence, 24 h. inhibition, % at 10 µM. actives 63% (n = 4,600). AID 463215;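 active = inhibition of yeast growth at or above a set limit in either of two replicates at 10 µM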;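 note: this counterscreen used the strain with wild-type TIM10; 0% = yeast with DMSO and 100% = medium wells lacking yeast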
Starred values were filed as active, the others as inactive; / = not tested or not shown.

SMILES	PfHsp90 set2	tim10-1 inh	TIM10 inh	tim23-1 inh	SUMO Mot1 rescue	tim10-1 conf	TIM10 conf
CC(=O)Nc1cccc(C(=O)N2CCC(n3nccc3NC(=O)CC(C)C)CC2)c1	4	-16	-5	-8	7	/	/
Nc1nn2cc(-c3ccccc3)nc2c2ccccc12	/	56*	56*	30	39	53*	49*
Cc1cccc(Nc2nc(-c3sc(C)nc3C)cs2)c1	-8	23	36	43	-8	/	/
COC(=O)C1CCN(C(=O)c2sc3nc(-c4ccccc4)cn3c2C)CC1	/	48*	43*	40	-7	38*	26
CCc1cc(-c2n[nH]c(=S)n2Cc2ccccc2)cs1	-8	42*	44*	39	0	19	41*
O=C(CN1C(=O)C2CCCCC2C1=O)Nc1cc([N+](=O)[O-])ccc1F (centres undefined)	2	-13	0	-3	-17	/	/
O=c1[nH][nH]c(-c2ccccc2O)c1C(C[N+](=O)[O-])c1ccc(Cl)cc1Cl (centres undefined)	0	55*	42*	37	269*	30*	-5
OCCN1CCN(C2Cc3cc(Cl)ccc3Sc3ccc(Cl)cc32)CC1 (centres undefined) (tested in a mixture with another compound)	-21	48*	43*	20	-50	35*	1
CCC(=O)Nc1ccc(C(=O)COC(=O)c2nc3nccc(C)n3n2)cc1	2	-6	-17	-6	13	/	/
CC(C)(C)C(=O)NC1=NCCS1	-18	-6	10	0	-3	/	/
COc1cc(/C=N/N(C)c2ccccc2)cc(Cl)c1O	-30	48*	40*	38	11	16	20
COc1ccc(CCNC(=O)COc2ccc(C)nc2[N+](=O)[O-])cc1	23	-1	-8	-2	-10	/	/
O=c1oc2ccccc2c(Nc2ccccc2O)c1[N+](=O)[O-]	-7	11	9	-13	8	/	/
Cc1nn(C(C)(C)C)c(OC(=O)c2ccc(Br)o2)c1Sc1ccccc1	10	41*	41*	43	-9	36*	36*
Nc1nc(N)nc(-c2ccc(Cl)cc2)n1	12	-4	1	-7	-1	/	/
COc1ccc(CCN2CCCn3c2nc2c3c(=O)n(CC(C)C)c(=O)n2C)cc1OC	13	11	0	15	-1	/	/
CC1(c2ccccc2Br)NC(=O)N(CC(=O)N2CCc3ccccc3C2)C1=O (centres undefined)	-48	0	5	1	-2	/	/
CC1CCCCN1S(=O)(=O)c1ccc(C(=O)N(CCCN(C)C)c2nc3ccc(Br)cc3s2)cc1 (centres undefined)	-1	16	40	11	-42	/	23
CC1=C/C(=N\OC(=O)/C=C/c2ccccc2)C(C)=CC1=O	1	46*	43*	37	6	16	23
N/C(=N\OC(=O)Cc1ccc([N+](=O)[O-])cc1)c1ccc([N+](=O)[O-])cc1	2	7	11	28	4	/	/
COc1ccc(N(C)C(=O)C2CCCN2S(=O)(=O)c2cccc3nsnc23)c(OC)c1 (centres undefined)	17	1	17	9	-4	/	/
Cn1c(=O)c2nc(-c3ccccc3)oc2c2ccccc21	/	55*	59*	49	-5	48*	68*
COc1cc(C2=NOC(C(=O)N3CCN(c4ccc(F)cc4)CC3)C2)cc(OC)c1OC (centres undefined)	19	41*	46*	41	17	40*	40*
CN1C(=O)[C@@H]2[C@@H]3C[C@@H]([C@H]4ON=C(c5ccc(Cl)cc5)[C@@H]34)[C@@H]2C1=O	-4	1	10	16	-10	/	/
CN1CCN(c2ccccc2NC(=S)NC(=O)c2cc3ccccc3o2)CC1	-9	40*	98*	23	-5	3	-3
O=C(Nc1cccc(S(=O)(=O)N2CCCC2)c1)c1ccc2ccccc2n1	-137	47*	43*	-2	-23	36*	39*
Cc1ccc2nc(N3CCN(Cc4ccc(F)cc4)C3=O)c(C)cc2c1	15	22	46*	3	1	/	60*
O=c1c2cccc3c2c(nn1CN1CCOCC1)-c1ccccc1-3	-69	53*	41*	25	68	25	52*
